Reference: article PMC4336329 (PLoS ONE, 2015)
In all, about 310,000 compounds went through this assay and about 14,000 (4.5%) showed an effect of 50% or more. The effect is printed as a negative number. Only a selection was taken, and strong results are over-represented in it overall.

These molecules were tested against human ether-à-go-go-related gene (hERG) potassium channel (human, UniProt Q12809) (assay: primary screen, population patch clamp on CHO cells stably expressing hERG; higher = less effect of the substance).
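Note: peak tail current of the secondary pulse compared with the same well before compound.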

Chain of human ether-à-go-go-related gene (hERG) potassium channel (Q12809 whole entry, looked up): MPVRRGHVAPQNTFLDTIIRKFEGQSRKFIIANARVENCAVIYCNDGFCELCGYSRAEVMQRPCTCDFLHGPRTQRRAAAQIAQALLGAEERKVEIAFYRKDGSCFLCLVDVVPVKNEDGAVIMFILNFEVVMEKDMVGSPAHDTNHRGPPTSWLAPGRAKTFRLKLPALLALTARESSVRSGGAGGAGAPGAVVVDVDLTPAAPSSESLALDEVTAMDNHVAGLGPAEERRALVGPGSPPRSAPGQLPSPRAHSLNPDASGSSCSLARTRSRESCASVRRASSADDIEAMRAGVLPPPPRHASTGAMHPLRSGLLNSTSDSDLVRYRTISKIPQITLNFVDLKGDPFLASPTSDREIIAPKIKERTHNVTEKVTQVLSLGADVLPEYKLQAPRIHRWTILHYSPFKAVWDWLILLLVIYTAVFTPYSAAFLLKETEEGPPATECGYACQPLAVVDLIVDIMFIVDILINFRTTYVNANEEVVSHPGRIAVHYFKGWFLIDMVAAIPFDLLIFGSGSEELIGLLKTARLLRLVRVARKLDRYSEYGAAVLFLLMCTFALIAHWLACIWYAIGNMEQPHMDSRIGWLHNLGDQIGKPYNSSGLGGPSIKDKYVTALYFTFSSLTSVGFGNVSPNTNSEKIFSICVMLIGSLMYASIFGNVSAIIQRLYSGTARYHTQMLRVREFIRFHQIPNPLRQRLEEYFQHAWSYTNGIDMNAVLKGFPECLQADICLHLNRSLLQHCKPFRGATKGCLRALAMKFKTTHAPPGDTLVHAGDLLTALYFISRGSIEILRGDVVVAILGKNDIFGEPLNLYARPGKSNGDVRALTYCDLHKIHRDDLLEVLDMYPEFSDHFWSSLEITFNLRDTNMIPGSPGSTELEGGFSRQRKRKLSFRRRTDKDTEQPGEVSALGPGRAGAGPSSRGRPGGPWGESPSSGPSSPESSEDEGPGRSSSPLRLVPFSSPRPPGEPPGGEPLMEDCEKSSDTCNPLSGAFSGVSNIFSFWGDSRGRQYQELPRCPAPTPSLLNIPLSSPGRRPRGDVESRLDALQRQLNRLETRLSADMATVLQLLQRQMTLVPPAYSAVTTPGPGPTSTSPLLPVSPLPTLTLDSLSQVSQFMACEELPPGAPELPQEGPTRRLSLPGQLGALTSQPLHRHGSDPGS

Row | Compound | hERG current change (%, negative = inhibition) at 10uM
1 | CCOC(=O)C1CCN(S(=O)(=O)c2ccc(OC)c(Cl)c2)CC1 | 9.79%
2 | OC(CN=c1sc2ccccc2n1CC(O)COc1ccccc1)COc1ccccc1 (stereo not drawn) | -1.46%
3 | COc1ccc(OCCCCN2CCC(C)CC2)cc1.O=C(O)C(=O)O | -29%
4 | Cn1c(SCC(=O)Nc2ccc(Br)cc2F)nnc1-c1ccco1 | -26.7%
5 | CC(C)(C)c1ccc(S(=O)(=O)N2CCC(c3nc4ccc(Cl)cc4[nH]3)CC2)cc1 | -3.97%
6 | Cc1nc2nc(C)c(CCC(=O)Nc3ccc4c(c3)OCO4)c(C)n2n1 | -18%
7 | CC(C)C[C@H]1CN=C(Nc2ccccc2)N1CCC(C)c1ccccc1 (stereo partly drawn) | -67%
8 | Cc1ccc2c(c1)C1CN(C)CCC1N2S(=O)(=O)c1cc(C(F)(F)F)ccc1Cl (stereo not drawn) | -27.6%
9 | COc1cc2c(OC(C)=O)c3c(c(-c4ccc5c(c4)OCO5)c2cc1OC)C(=O)OC3 | 15.4%
10 | COc1ccc(Nc2cc(C)c3ccc(O)cc3n2)cc1 | -58.4%
11 | Cc1cccc(N(CC(=O)N2CCOCC2)S(C)(=O)=O)c1 | 6.69%
12 | O=C(O)CNC(=O)/C(=C\c1ccc2c(c1)OCO2)NC(=O)c1ccc(Br)cc1 | 8.77%
13 | CCN1CCN(c2ccc(NC(=O)c3cc(S(=O)(=O)N4CCCC4)ccc3Cl)cc2)CC1 | -27.7%
14 | CCOC(=O)C1=NN(c2cccc(Cl)c2)C2=NC(C)=C(C(=O)OC)C(c3cccs3)N12 (stereo not drawn) | 6.72%
15 | CCOc1ccc(CN2CCSCC2)cc1 | 2.36%
16 | CC(=O)N1CCc2c(sc(NC(=O)C3COc4ccccc4O3)c2C(N)=O)C1 (stereo not drawn) | -20%
17 | CC(=O)c1cnc2nc(SCc3ccccc3)nn2c1C | 0.852%
18 | CCN(CC(=O)Nc1ccc(S(=O)(=O)N2CCOCC2)cc1)Cc1ccccc1 | -16.5%
19 | COc1ccc(OC)c(CN2CCN(CC(=O)Nc3ccccc3C(=O)NC3CC3)CC2)c1 | -82.5%
20 | Cc1ccc(NC(=O)CSC(N)=O)cc1Cl | 7.5%
21 | O=C(COC(=O)c1c(F)cccc1Cl)NC(=O)Nc1ccc2c(c1)OCCO2 | 12.4%
22 | CCOC(=O)c1[nH]ncc1CN1CCN(Cc2ccc(C)cc2)C(CCO)C1 (stereo not drawn) | -38.8%
23 | O=C(NCCc1cccc(Cl)c1)C1CCC(=O)N(Cc2ccc(Cl)cc2)C1 (stereo not drawn) | -52.3%
24 | CN(C)C(CNC(C(=O)Nc1ccc([N+](=O)[O-])cc1Br)c1ccccc1)c1ccccc1 (stereo not drawn) | -66.5%
25 | Cc1cc(OCCSc2nnc(-c3cccs3)n2C)ccc1Cl | -22.5%
26 | C=CCn1c(SCC(=O)C(C)(C)C)nnc1-c1cccs1 | -14.3%
27 | COc1ccccc1N1CC(C(=O)Nc2nnc(SCC(=O)NC(C)C)s2)CC1=O (stereo not drawn) | 20.1%

Row | Compound | hERG current change (%, negative = inhibition) at 10uM
28 | COc1cc(/C=N/NC(=O)c2ccoc2C)ccc1OCCN1CCCCC1 | -31.6%
29 | Cc1ccc(OCCOC(=O)c2nc3nccc(C)n3n2)cc1 | -18.4%
30 | Nc1nc2ccccc2n1/N=C/c1ccc(-c2ccccc2)o1 | -11.8%
31 | CCN(CC)CC#CCC(C)(c1ccccc1)c1ccccc1.Cl | -54.8%
32 | Cc1ccc(-c2cc(C(=O)OCC(=O)N(C)C3CCS(=O)(=O)C3)c3ccccc3n2)o1 (stereo not drawn) | -19.1%
33 | Cc1ccc(C(=O)NCCN2C3=NC[C@H](Cc4ccc(O)cc4)N3C[C@H]2Cc2ccc(O)cc2)cc1Br | -51.7%
34 | COCCN(C(=O)c1ccc(NC2CC2)c([N+](=O)[O-])c1)c1c(N)n(CC(C)C)c(=O)[nH]c1=O | -5.42%
35 | O=C(NC1CCS(=O)(=O)C1)c1cc(-c2ccccc2)nc2ccccc12 (stereo not drawn) | 13.6%
36 | Cc1cc(C)nc(/N=C(\N)Nc2ccc(C(C)C)cc2)n1 | -67.5%
37 | Cc1cccc(N(Cc2cc3ccccc3[nH]c2=O)C(=O)c2ccco2)c1C | 4.51%
38 | COc1cc(OC)nc(Oc2ccccc2C(=O)Oc2ccc(C)cc2)n1 | -25.1%
39 | Br.COc1ccc(CNCc2ccc(F)cc2)c(OC)c1 | -79%
40 | C[C@]12CC[C@@H](O)C[C@H]1CC[C@@H]1[C@@H]2CC[C@]2(C)C(=O)CC[C@@H]12 | -3.43%
41 | CN1CCN(C(=O)/C=C/c2ccc(C#N)cc2)CC1 | -54.3%
42 | O=C(Nc1ccccc1N1CCOCC1)C1CCCCN1S(=O)(=O)c1ccccc1 (stereo not drawn) | -20.8%
43 | COc1ccc(CCN2C(=O)NC(NC(C)=O)(C(F)(F)F)C2=O)cc1OC (stereo not drawn) | 7.51%
44 | CCCOc1ccc(/C=c2\sc3ncnn3c2=O)cc1 | 6.61%
45 | COCCNC(=O)COc1ccc(C)cc1C | 10.4%
46 | O=C(c1ccccc1[N+](=O)[O-])N1CCCN(C(=O)c2ccccc2[N+](=O)[O-])CC1 | -14.8%
47 | CCOc1ccc(C(=O)CCN2CCCCC2)cc1 | -19.7%
48 | CC(=O)c1cccc(S(=O)(=O)N2CCC(n3nnc4cc(F)ccc43)CC2)c1 | -63.7%
49 | Cl.OCCN(CCO)CC(O)COc1ccc2c(c1)OCO2 (stereo not drawn) | 2.18%
50 | CS(=O)(=O)N(CC(=O)N1CCN(Cc2ccccc2)CC1)c1ccc(F)cc1 | -3.35%
51 | COc1ccc(-c2c[n+]3c(n2-c2ccccc2)SCC3)cc1OC.[Br-] | 4.92%
52 | COc1ccc(CCNS(=O)(=O)c2ccc(-n3cnnn3)cc2)cc1OC | -26%
53 | CCOC(=O)c1c(C)oc2cc(Cl)c(O)c(CN(C)C)c12 | -6.79%
54 | O=C1CC(C(=O)NC2CCCCC2)C2(CCCCC2)O1 (stereo not drawn) | -1.23%
